NR2F2 inh: NR2F2 (human) inhibition, primary screen. 370,000 compounds, 0.7% hits. P24468. HEK293T NGFI-A luciferase reporter, luminescence. inhibition, % at 8.6 µM;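 active = inhibition above a per-plate cutoff, mean inhibition of test wells between control levels plus 3 SD, cut at about 38% in these data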;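 note: cells cotransfected with COUP-TFII expression vector driving the NGFI-A reporter; 0% = median of COUP-TF2 test wells and 100% = reporter-only cells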
SRC2 inh: human SRC2 (NCOA2) inhibition. Q15596. HEK293 GAL4-SRC2 luciferase reporter, luminescence. inhibition, % at 9 µM. 370,000 compounds, 0.17% hits. AID 651957;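 active = inhibition above the mean inhibition of all tested compounds plus 3 SD, set per campaign, cut at about 52% in these data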;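 note: 0% = DMSO treated cells and 100% = cells given Gossypol at 36 µM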
NCOA1 inh: inhibits human SRC1 coactivator | 360,000 compounds, 0.12% hits | Q15788 | HEK293 GAL4-SRC1 luciferase reporter, luminescence | inhibition, % at 3.6 µM;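 active = inhibition above the campaign mean plus 3 SD, with each screening campaign given its own cutoff, cut at about 60% in these data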;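 note: 0% = DMSO treated cells and 100% = gossypol at 36 µM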
NR5A2 inv ag: suppresses constitutive activity of human LRH-1; AID 602396; 360,000 compounds, 0.13% hits; inhibition, % at 3.6 µM; HEK293T StAR-luciferase reporter, LRH-1 transfected, 24 h;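 active = inhibition above the mean inhibition of all tested compounds plus 3 SD, cut at about 73% in these data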;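 note: 0% = DMSO wells and 100% = reporter-only cells lacking LRH-1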
Target sequence (O00482 whole entry, looked up): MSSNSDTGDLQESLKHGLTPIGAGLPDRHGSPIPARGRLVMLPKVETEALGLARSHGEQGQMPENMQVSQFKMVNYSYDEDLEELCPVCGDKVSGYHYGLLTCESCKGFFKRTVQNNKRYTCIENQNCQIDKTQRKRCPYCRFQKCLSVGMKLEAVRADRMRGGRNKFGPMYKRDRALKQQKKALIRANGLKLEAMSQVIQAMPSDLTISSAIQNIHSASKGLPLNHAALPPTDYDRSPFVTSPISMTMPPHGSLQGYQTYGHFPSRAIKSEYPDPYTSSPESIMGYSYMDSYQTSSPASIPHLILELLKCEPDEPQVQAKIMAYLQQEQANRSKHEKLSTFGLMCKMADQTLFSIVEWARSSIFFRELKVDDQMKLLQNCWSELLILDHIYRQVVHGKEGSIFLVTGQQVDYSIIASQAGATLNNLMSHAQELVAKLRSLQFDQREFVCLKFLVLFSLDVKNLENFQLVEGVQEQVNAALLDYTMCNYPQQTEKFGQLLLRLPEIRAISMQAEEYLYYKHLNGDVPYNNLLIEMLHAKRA
NCOA3 inh: human NCOA3 inhibition; Q9Y6Q9; HEK293 GAL4-SRC3 luciferase reporter, luminescence; inhibition, % at 3.6 µM; 360,000 compounds, 0.17% hits;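 active = inhibition above a per-campaign cutoff, the mean of all compounds plus 3 SD, cut at about 60% in these data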;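 note: 0% = DMSO-treated cells and 100% = gossypol-treated cells at 36 µM; higher means less SRC3-driven luciferase light from the GAL4 reporter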
VP16 Luc counter: VP16 inhibition counter-screen for COUP-TFII. shares compounds with NR2F2 inh. HEK293 Gal4-VP16 luciferase reporter, luminescence. inhibition, % at 8.5 µM. 2,500 compounds, 25% hits. AID 687007; in the data active = inhibition above about 13%
NR2F2 inh conf: COUP-TFII (NR2F2) inhibition, confirmation assay. shares compounds with NR2F2 inh. HEK293 NGFI-A luciferase reporter, luminescence. inhibition, % at 8.5 µM. 2,500 compounds, 45% hits;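 active = mean inhibition over three repeats above a set limit taken from the earlier primary screen, cut at about 38% in these data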;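 note: 100% = cells given the luciferase reporter alone without the COUP-TF2 vector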
* = called active by the depositor; . = no result given. Only some compounds are listed: those with a hit (about 0.81% of all), similar ones and a draw of the others.

SMILES	NR2F2 inh	SRC2 inh	NCOA1 inh	NR5A2 inv ag	NCOA3 inh	VP16 Luc counter	NR2F2 inh conf
CCN(CC)S(=O)(=O)c1cc(NC(=O)CNc2cccc(S(=O)(=O)N3CCOCC3)c2)ccc1C	56*	0	36	38	28	8	54*
COCCn1c(C)cc(C(=O)COC(=O)c2cc3c(s2)CCC3)c1C	-12	-14	9	6	-17	.	.
CCc1nnc(N/N=C/c2c(C)[nH]c3ccccc23)n1N	53*	4	9	27	6	-1	-1
Cc1nc2ccccn2c1-c1ccnn1S(=O)(=O)c1ccc(F)cc1	49*	24	2	17	34	-2	11
Nc1ccc(Oc2cccc(Oc3ccc(N)cc3)c2)cc1	77*	86*	44	67	44	77*	74*
Cc1cc(Nc2ccccc2)n(-c2ccccc2)n1	-2	-13	1	11	5	.	.
CCN(CC)S(=O)(=O)c1cccc(NC(=O)C(=O)c2c(-c3ccccc3)cc3ccccn23)c1	26	-3	-20	-2	8	.	.
COc1ccc(N2CCN(CCCNC(=O)Cn3c(=O)c4cccn4c4cccnc43)CC2)c(OC)c1	-3	.	.	.	.	.	.
O=C(N1CCOCC1)N1CC[C@H]2[C@H](CCCN2Cc2ccccc2)C1	1	-29	.	.	.	.	.
Cc1ccnc(OC(C(=O)O)C(OCc2ccccc2)(c2ccccc2)c2ccc(C(F)(F)F)cc2)n1 (centres undefined)	47*	-30	8	19	35	6	14
c1ccc(CN2CCC(CNc3ncnc4ccccc34)C2)cc1 (centres undefined)	41*	32	17	21	13	-1	15
O=C(Nc1ccc(-c2cn3ccsc3n2)cc1)c1ccc(F)c(S(=O)(=O)N2CCOCC2)c1	47*	30	4	-36	29	-22	-13
Cc1cccc(Oc2ccc(N)cc2)c1	13	-15	-104	-11	-9	.	.
CC(=O)c1cc(-c2cccc(CO)c2)c(=O)n2c1CCC2	-7	-4	.	.	.	.	.
O=C(NC1CCCCN(Cc2cccc(F)c2)C1=O)c1ccc(F)cc1 (centres undefined)	-4	-4	.	.	.	.	.
CCOC(=O)Cc1csc(NC(=O)/C=C/c2ccc(Br)o2)n1	28	10	-12	-18	-11	.	.
CCCOc1ccc(C(=O)Nc2ccc(S(=O)(=O)NC3=NCCCCC3)cc2)cc1	43*	3	-1	31	-4	-3	10
O=C(Nc1ccc(-c2nc3ccccc3o2)cc1)c1ccc(N2C(=O)C3C4C=CC(C4)C3C2=O)cc1 (centres undefined)	41*	8	9	8	44	-20	40*
COc1cc(F)ccc1CN1CCC(C(=O)Nc2ccc(Oc3ccccc3)nc2)CC1	40*	16	18	19	29	3	21
CSc1ccc(C(=O)C2CCCN(C(=O)CCc3c(C)nn(C)c3C)C2)cc1 (centres undefined)	58*	20	7	25	11	-2	34
CNc1ccccc1C(C)(C)c1cc(-c2cccc(Br)c2)no1	33	-24	-15	12	10	.	.
Cc1ccc(S(=O)(=O)CC2CSc3nc(N)cc(=O)n32)cc1 (centres undefined)	-8	3	-13	-2	-5	.	.
COCC(C)n1c(C)cc(C(=O)COC(=O)c2cc(=O)[nH]c3ccccc23)c1C (centres undefined)	62*	24	33	5	37	3	58*
CCC(C)(C)c1ccc(OCCCC[n+]2ccccc2)c(C(C)(C)CC)c1	54*	-25	8	44	36	7	16
CC(C)(C)c1ccc(-n2ncc3c2CCCC3NC(=O)c2ccncc2)cc1 (centres undefined)	8	-1	-26	19	20	.	.
SMILES	NR2F2 inh	SRC2 inh	NCOA1 inh	NR5A2 inv ag	NCOA3 inh	VP16 Luc counter	NR2F2 inh conf
Cc1ccc(S(=O)(=O)n2ccc3c(OCCOCCSCC(NC(=O)OC(C)(C)C)C(=O)O)cccc32)cc1 (centres undefined)	28	21	-1	-4	9	.	.
Cc1nn(-c2ccccc2)c(C)c1C(=O)OC(C)C(=O)NC1CCCCC1C (centres undefined)	39*	11	10	21	14	1	21
CCC(=O)Nc1ccc2c(c1)C(=O)N(C)[C@@H]1CC[C@@H](CC(=O)OC)O[C@H]1CO2	-13	1	.	.	.	.	.
CNc1nc2c(c(=O)n(C)c(=O)n2C)n1CCCc1ccccc1	29	33	12	24	23	.	.
CC(=NNC(=S)Nc1ccccc1Cl)c1ccccn1	51*	28	66*	74*	63*	-12	0
COc1ccccc1N(C)S(=O)(=O)c1ccc(C(=O)Nc2nc(C)cs2)cc1	40*	20	9	4	15	-10	12
COC(=O)C12C=C3CC(c4ccc(OC)cc4)=C3C(=O)N1Cc1[nH]c3ccccc3c1C2 (centres undefined)	20	-17	.	.	.	.	.
O=C(Nc1ccc(Oc2cccnc2)cc1)C1CCN(Cc2cc(Cl)ccc2O)CC1	62*	19	16	31	26	8	48*
O=C(CSc1nnc(-c2ccccc2)o1)Nc1ccccc1F	24	24	-72	-77	-39	.	.
C[C@@H]1ON(C)[C@H]2C[C@H]3c4cc(Br)ccc4CCN3C[C@@H]12	9	22	.	.	.	.	.
CC(C)(C)c1ccc(-c2noc(CCC(=O)NC3CC3)n2)cc1	56*	.	.	.	.	-47	36
Cc1ccc(C23CC4CC(CC(C(=O)N5CCN(C)CC5)(C4)C2)C3)cc1	12	-6	-28	-11	10	.	.
CN1CCN(C(=O)c2ccc3c(c2)N(C)C(=O)/C(=C/c2cccc(Cl)c2)S3)CC1	3	22	0	16	-13	.	.
CC(C)(C)c1ccc(-c2noc(CCC(N)=O)n2)cc1	85*	83*	51	76*	59	72*	88*
Cc1ccccc1C(=O)N1CCN(c2ccc(NC(=O)c3ccc4c(c3)OCCO4)cc2)CC1	68*	41	35	35	40	10	58*
COc1ccc(NS(=O)(=O)c2ccc(-c3cnc(C4CC4)o3)cc2)cc1OC	56*	31	26	67	23	1	50*
CCCCCCCCCCCCCCCC[n+]1ccc(C(N)=O)cc1	16	14	-3	13	18	.	.
CCn1nc(C)c(CN2CCCC(C(=O)c3cccc(OC(C)C)c3)C2)c1C (centres undefined)	32	10	6	21	8	.	.
CSc1ccc(C(=O)C2CCCN(C(=O)CCn3cncn3)C2)cc1 (centres undefined)	1	14	11	-20	17	.	.
CCC1CCCCN1S(=O)(=O)c1ccc(NC(=O)c2ccncc2)cc1 (centres undefined)	61*	39	20	33	12	7	57*
CC(O)CC(=O)OC[C@]12CC[C@H]3[C@@](C)(CC[C@H]4C(C)(C)CCC[C@]34C)[C@@H]1CC(C1=CC(=O)OC1O)O2 (some centres undefined)	87*	42	38	78*	58	52*	72*
C=CCn1c(SCc2ccc(C#N)cc2)nnc1-c1ccco1	-22	-10	.	.	.	.	.
